Data: PubChem BioAssay (EPA / NIEHS)
Results filed as inconclusive are left out. Calls of active or inactive are those of the source. How the source made its calls: active means hit-call score of the fitted dose curve at least 0.9, where 1 is the maximum; inconclusive means response in the unintended direction; inactive means score below 0.9.

read-out: xenobiotic metabolism (CYP1A2), CYP1A2 (gene 1544); assay: CLD_CYP1A2_48hr: CellzDirect (CLD) Gene Expression Assay for xenobiotic metabolism (CYP1A2) at 48 hours (AID 2283703)
Protocol: CLD_48hr is a cell-based, multiplexed-readout assay that uses hepatocyte, a human liver primary cell, with measurements taken at 48 hours after chemical dosing in a 96-well plate.CLD_CYP1A2_48hr is one of 16 assay component(s) measured or calculated from the CLD_48hr assay. It is designed to make measurements of mRNA induction, a form of inducible reporter, as detected with chemiluminescence signals by Quantitative Nuclease Protection Assay (qNPA) technology.Data from the assay component CLD_CYP1A2_48hr was analyzed at the endpoint, CLD_CYP1A2_48hr, in the positive analysis fitting direction relative to DMSO as the negative control and baseline of activity. Using a type of inducible reporter, gain-of-signal activity can be used to understand changes in the reporter gene as they relate to the gene CYP1A2. Furthermore, this assay endpoint can be referred to as a primary readout. To generalize the intended target to other relatable targets, this assay endpoint is annotated to the cyp intended target family, where subfamily is xenobiotic metabolism.
Human hepatocyte cultures were treated daily for two consecutive days with fresh dosing solutions containing appropriate concentrations of the 320 ToxCast chemicals (chemical identities were blinded to CellzDirect and other ToxCast collaborators), vehicle control (0.2% DMSO), and positive control inducers as summarized in Table 1. Due to the large number of treatment groups and chemicals examined, the ToxCast chemicals were divided into two groups (spanning two independent cultures of hepatocytes from separate donor preparations (Hu778: ToxCast plates 1 and 2; Hu776: ToxCast plates 3 and 4). Each preparation of human hepatocyte cultures was treated with respective vehicle control, medium only control, set of six positive controls/reference chemicals for the five hepatic receptor pathways, and a subset of eight of the ToxCast chemicals (indoxacarb, pyrithiobac-sodium, norflurazon, cyhalofop-butyl, methomyl, thiram, acetochlor, and propiconazole). These replicate data, coupled with internal replicates designed within the blinded ToxCast chemical library, provided additional data to evaluate interindividual differences between hepatocyte preparations and their potential impact on chemical profiles.Cell morphology and integrity were evaluated using phase-contrast microscopy as an indicator of hepatocyte cell health (Tyson & Green, 1987). Cultures for each treatment group (i.e., media, vehicle [0.2% DMSO], positive control inducers [multiple concentrations], and the ToxCast chemicals [multiple concentrations]) were observed and cell morphology was assessed relative to vehicle control cultures at each harvest time point (0, 6, 24, or 48 h). […] Images were evaluated at the conclusion of the study to assess changes in cell integrity and account for the effects of chemical exposure on uncharacteristic changes in concentration-dependent gene expression profiles. The results from these determinations of apparent cytotoxicity were annotated (yes/no) alongside the corresponding qNPA data for reference.At the conclusion of each treatment period, hepatocyte cultures (96-well) were washed with 1 volume of HBSS, lysed by addition of 25 ul ArrayPlate lysis buffer (HTG, Tucson, AZ), and 70 ul/well of Denaturation Oil, denatured by incubation at 95C for 10 min, and frozen at approximately -70C until analysis by nuclease protection assay (qNPA) (Roberts et al., 2007). For qNPA analysis, cell lysates were thawed at 50C for approximately 30 min, qNPA probes were added, and samples were incubated at 95C for 10 min to begin the detection process by denaturing the target RNA, dissociating the duplexes and secondary structure hybridization. At the conclusion of the hybridization period, S1 nuclease reagent was added to each sample to digest all nonprotected nucleotides at 50C for 60-90 min. […]

| Structure (SMILES) | AC50 | outcome |
| --- | --- | --- |
| CCC(C)Nc1c([N+](=O)[O-])cc(C(C)(C)C)cc1[N+](=O)[O-] (stereo not given) | 5.38 µM (active) |  |
| COC(=O)c1ccccc1S(=O)(=O)NC(=O)N(C)c1nc(C)nc(OC)n1 |  | inactive |
| CCC(C)(NC(=O)c1cc(Cl)c(C)c(Cl)c1)C(=O)CCl (stereo not given) | 20 µM (active) |  |
| O=C(O)CCCOc1ccc(Cl)cc1Cl |  | inactive |
| [2H]C1([2H])[n+]2ccccc2-c2cccc[n+]2C1([2H])[2H] |  | inactive |
| C[C@H]1[C@H](c2ccc(Cl)cc2)SC(=O)N1C(=O)NC1CCCCC1 | 5.38 µM (active) |  |
| CNC(=O)/C=C(\C)OP(=O)(OC)OC |  | inactive |
| CCN(CC)C(=O)SCc1ccc(Cl)cc1 |  | inactive |
| O=S(=O)(O)C(F)(F)C(F)(F)C(F)(F)C(F)(F)C(F)(F)C(F)(F)C(F)(F)C(F)(F)F |  | inactive |
| CCC(C)(C)C(=O)OC1=C(c2ccc(Cl)cc2Cl)C(=O)OC12CCCCC2 | 20 µM (active) |  |
| O=[N+]([O-])c1c(Cl)c(Cl)c(Cl)c(Cl)c1Cl | 3.86 µM (active) |  |
| CC(C)OC(=O)Nc1cccc(Cl)c1 | 2.46 µM (active) |  |
| O=C(O)COc1ccc(Cl)cc1Cl |  | inactive |
| CNC(=O)CSP(=S)(OC)OC |  | inactive |
| CC(C)(C)C(O)/C(=C\c1ccc(Cl)cc1Cl)n1cncn1 (stereo not given) | 3.7 µM (active) |  |
| O=C(Nc1ccccc1)Nc1cnns1 | 3.38 µM (active) |  |
| CCS(=O)(=O)c1cccnc1S(=O)(=O)NC(=O)Nc1nc(OC)cc(OC)n1 |  | inactive |
| Cc1cc(C)nc(NC(=O)NS(=O)(=O)c2ccccc2C(=O)OC2COC2)n1 |  | inactive |
| CC(C)(C)C(O)C(Oc1ccc(Cl)cc1)n1cncn1 (stereo not given) | 5.29 µM (active) |  |
| CC1(c2ccc(Oc3ccccc3)cc2)OC(=O)N(Nc2ccccc2)C1=O (stereo not given) | 0.661 µM (active) |  |

| Structure (SMILES) | AC50 | outcome |
| --- | --- | --- |
| OCCOc1ccccc1 |  | inactive |
| COP(=O)(OC)OC=C(Cl)Cl |  | inactive |
| CCOc1nc(NC)nc(NC(=O)NS(=O)(=O)c2ccccc2C(=O)OC)n1 | 14.3 µM (active) |  |
| CCc1ccc(C(=O)NN(C(=O)c2cc(C)cc(C)c2)C(C)(C)C)cc1 | 5.55 µM (active) |  |
| O=C(NC(=O)c1c(F)cccc1F)Nc1ccc(OC(F)(F)C(F)OC(F)(F)F)c(Cl)c1 (stereo not given) |  | inactive |
| COc1cc(OC)nc(NC(=O)NS(=O)(=O)c2cc(NC=O)ccc2C(=O)N(C)C)n1 |  | inactive |
| CCCN(CCOc1c(Cl)cc(Cl)cc1Cl)C(=O)n1ccnc1 | 0.178 µM (active) |  |
| Oc1cc(Cl)ccc1Oc1ccc(Cl)cc1Cl |  | inactive |
| CC1(C)C(C=C(Cl)Cl)C1C(=O)OC(C#N)c1ccc(F)c(Oc2ccccc2)c1 (stereo not given) |  | inactive |
| N#Cc1c(Cl)c(Cl)c(Cl)c(C#N)c1Cl |  | inactive |
| CNC(=O)Oc1ccccc1OC(C)C |  | inactive |
| COP(=S)(OC)Oc1ccc(SC)c(C)c1 | 6.69 µM (active) |  |
| C#CCN1C(=O)COc2cc(F)c(N3C(=O)C4=C(CCCC4)C3=O)cc21 |  | inactive |
| O=C(O)C(F)(F)C(F)(F)C(F)(F)C(F)(F)C(F)(F)C(F)(F)C(F)(F)F |  | inactive |
| COC(=O)c1ccccc1S(=O)(=O)NC(=O)Nc1nc(C)nc(OC)n1 |  | inactive |
| CC(C)N(C(=O)COc1nnc(C(F)(F)F)s1)c1ccc(F)cc1 |  | inactive |
| COc1nn(CSP(=S)(OC)OC)c(=O)s1 | 3.97 µM (active) |  |
| CCOCN(C(=O)CCl)c1c(C)cccc1CC |  | inactive |
| CCCN(CCC)c1c([N+](=O)[O-])cc(C(F)(F)F)cc1[N+](=O)[O-] | 9.22 µM (active) |  |
| COP(=S)(OC)Oc1ccc([N+](=O)[O-])cc1 | 5.33 µM (active) |  |
